The panel holds about 79,000 compounds, 15% with a hit somewhere; the sample as a whole holds those more often. Unmarked numbers belong to inactive results. Activity calls are given as the source filed them. Rule as the data show it: active = growth inhibition above about 70%; inactive = the rest.
Tests used:
[1] = NCI Yeast Anticancer Drug Screen. Data for the rad50 strain (AID 155);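 also: 0% = growth of vehicle-only cultures of the same strain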; details: S. cerevisiae rad50 strain growth inhibition; at 50.0 µM; active compounds read high
Outline: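 Readout: growth inhibition relative to vehicle-treated cultures. Compound exposure was carried out in a genetically defined yeast strain deficient in DNA damage repair.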

[2] = NCI Yeast Anticancer Drug Screen. Data for the mec2-1 strain (AID 157); details: S. cerevisiae mec2-1 strain, at 50.0 µM, active compounds read high
Outline: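 Readout is yeast growth inhibition, normalised to vehicle-treated controls, in the mec2-1 strain exposed to compound.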

[3] = NCI Yeast Anticancer Drug Screen. Data for the sgs1 mgt1 strain (AID 161);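 also: 0% = growth of cultures given vehicle only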; details: S. cerevisiae sgs1 mgt1 strain, at 50.0 µM, active compounds read high
Outline: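 Growth of a repair-deficient yeast mutant was monitored after compound treatment and expressed as inhibition relative to vehicle-treated cultures.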

[4] = NCI Yeast Anticancer Drug Screen. Data for the cln2 rad14 strain (AID 165);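 also: 0% = growth equal to vehicle treated cultures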; details: S. cerevisiae cln2 rad14 strain, at 50.0 µM, active compounds read high
Outline: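 Relative to vehicle controls, growth inhibition of compound-treated cln2 rad14 yeast was recorded.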

[5] = NCI Yeast Anticancer Drug Screen. Data for the bub3 strain (AID 167); details: S. cerevisiae bub3 mutant strain, at 50.0 µM, active compounds read high
Outline: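 Readout: yeast growth inhibition, expressed relative to vehicle-only wells. The test organism is a mutant strain from a panel with lesions in DNA repair or checkpoint genes.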

[6] = NCI Yeast Anticancer Drug Screen. Data for the mlh1 rad18 strain (AID 175); details: S. cerevisiae mlh1 rad18 strain growth inhibition; at 50.0 µM; active compounds read high
Outline: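 Test agents were incubated with a yeast strain of defined genotype (DNA damage repair defect). Inhibition of growth was derived by comparison with vehicle-exposed cultures.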

Row | Compound | growth inhibition [1] | growth inhibition [2] | growth inhibition [3] | growth inhibition [4] | growth inhibition [5] | growth inhibition [6]
1 | CCOC(=O)Cn1ccc[n+]1CC(=O)c1ccccc1 | -14.9% | 7.9% | 17.4% | -16.2% | -15.4% | -3.1%
2 | C1CCC(C(C2CCCCC2)C2CCCCC2)CC1 | -16.9% | -0.65% | -8.6% | 28% | -4.3% | -11.3%
3 | O=C1c2c(/C=C/c3ccc(Cl)c(Cl)c3)nc3ccccc3c2C(=O)N1CCN1CCCCC1 | 89.3% (active) | 50.6% | 83.2% (active) | 17.9% | 18.4% | 79.3% (active)
4 | CC(=O)S | -36.5% | -18.4% | -11.9% | -24.2% | 6.35% | 5.7%
5 | COc1ccc(CSc2n[nH]c(=O)[nH]c2=S)cc1 | 14.8% | -4.45% | -10.4% | -12.1% | 4.7% | 38.4%
6 | CCOC(=O)C(C)C(=O)OCC | 51.2% | -17.9% | 2.55% | -3.6% | 2.3% | 34.5%
7 | CCOc1ccccc1N=Nc1c(C)nc(N)nc1OCC | 6.65% | 6.65% | 6.55% | -30.1% | 4% | 14.9%
8 | COC1OC(CO)C(O)C(NC(=O)OCc2ccccc2)C1O (configuration not stated) | 2.6% | -1.7% | 3.05% | -46.1% | 1.1% | -13.4%
9 | CC1=NN(c2ccc([N+](=O)[O-])cc2)C(=O)C1 | 25.6% | 0.25% | 22.6% | 6.1% | 25.6% | 36.9%
10 | CCOc1cc(/C=N/NC(=O)c2ccccc2NC(=O)c2ccccc2)ccc1OC | -21.6% | 2.35% | 17.8% | -4.1% | 5.4% | 5.7%
11 | Cc1cnc(SC(C)(C)C)c(C)c1 | -0.2% | -20.2% | -8.55% | -68.6% | 12.9% | -10.5%
12 | Cc1ccc2nccnc2c1 | -2.45% | 3.9% | -12.2% | 5.1% | 10.9% | -1.85%
13 | Cc1ccn2nnnc2c1 | -8.45% | -11.2% | -1.2% | 1% | 3.45% | -17.6%
14 | CC1OC(C)(CCc2ccccc2)OC1C (configuration not stated) | 0.4% | -46.8% | 11.7% | -12.2% | -21.6% | -8%
15 | O=C(/C=C/c1ccccc1)OCCCl | -23.4% | -15.1% | -17.9% | -14.1% | -22.4% | -7.35%
16 | O=C(c1ccccc1)C1CCC(C(=O)c2ccccc2)C1=O (configuration not stated) | 15.8% | 14.3% | -8% | 17.9% | 7.3% | -17.2%
17 | COc1cc(-c2c(C)c(C)nc(OC)c2C#N)cc(OC)c1OC | -1.05% | -13.9% | -24% | -19.1% | -15.2% | -17.9%
18 | c1ccc2c(c1)-c1ccccc1C2N1CCCC1 | 14.2% | 14.8% | 4.2% | 10.4% | -0.85% | -7.9%
19 | N#C/C(=C\c1cccc(Br)c1)c1nc2ccccc2c(=O)[nH]1 | 5.75% | 4.4% | 0.2% | 1.55% | -14.4% | -35.4%
20 | COC(C(=O)[O][Ge]([CH3])([CH3])[CH3])c1ccccc1 (configuration not stated) | 13.8% | -17.8% | -6.85% | 31.4% | -2.15% | -9.25%
21 | CN(C)CC1CCCCCCC1=O (configuration not stated) | -6.45% | 12.7% | -8.55% | -8.1% | -8.85% | 12.8%

Row | Compound | growth inhibition [1] | growth inhibition [2] | growth inhibition [3] | growth inhibition [4] | growth inhibition [5] | growth inhibition [6]
22 | O=C(C[n+]1ccccc1)N/N=C(/CCC(=O)N(Cc1ccccc1)Cc1ccccc1)CC(=O)c1ccccc1 | -21.1% | -21.8% | -38% | 0.85% | -26.6% | -21.8%
23 | O=c1[nH]n(CCc2ccccc2CCl)c2ccc([N+](=O)[O-])cc12 | 26% | 14.6% | 16.4% | 9.45% | 38.7% | -10.6%
24 | CC1(C)C(=O)N(c2ccccc2)C1c1ccccc1 (configuration not stated) | -6.2% | -5.4% | -1.5% | -40.5% | 12.1% | -5.7%
25 | COC(=O)c1cc(CN(C)C)c(O)c(CN(C)C)c1 | -20.3% | -10.8% | -34% | -3.7% | 2% | -29%
26 | CN1CCN(C(=S)N(C)C(=O)c2ccc(Cl)cc2)CC1 | 13.3% | -20.1% | -20.3% | 19.1% | -22.9% | -9.65%
27 | OCc1ccccc1C(c1ccc(O)cc1)c1ccc(O)cc1 | 26.3% | -7.9% | 28.9% | 18% | 12.7% | 5.15%
28 | CCOP(=O)(OCC)C(Cc1ccc(OC)c(OC)c1)N=C(c1ccccc1)c1ccccc1 (configuration not stated) | 4.8% | -5.7% | -12.2% | -13.3% | -7.55% | -7.9%
29 | OC(C1COCO1)C1OCOC1C1COCO1 (configuration not stated) | 21.6% | 9.45% | 3.2% | 3.55% | -11.2% | 6.15%
30 | CC(=O)O/C(C)=C/C(C)C | 2.65% | -5.35% | 9% | -3.15% | 2.1% | -8.95%
31 | C/C(=C\O[Si](C)(C)C)c1ccccc1 | 37.6% | 23.9% | 12.4% | 7.6% | -11.2% | 41.1%
32 | Br/C(=N\Nc1nn[nH]n1)c1ccncc1 | -15.1% | 1.75% | -26.1% | -22% | -21.8% | -28.9%
33 | CC1(C)OC2(C)CCC1C1C2N1C(=O)Nc1cccc2ccccc12 (configuration not stated) | -9% | -9.5% | -1.35% | -6.5% | -3.75% | -22.8%
34 | BrCCCOc1ccccc1 | -23.7% | -32.8% | -5.65% | -2.9% | -2.4% | 0.7%
35 | CN(C(=O)C12C3C4C5C3C1(C(=O)O)C5C42)C(C)(C)C (configuration not stated) | 35.4% | 12.2% | 0.85% | 18.8% | 28.1% | 25.9%
36 | COc1ccc(C(O)c2ccc(OC)cc2)cc1 | -10.8% | -16.6% | -23.9% | 10.1% | -22.3% | -7.6%
37 | C[S+](C)CCS(=O)(=O)[O-] | 10.3% | -6.45% | -2.1% | -30.4% | 4.95% | -13.2%
38 | CCCN(N)CCC | -8.15% | -16.6% | -7.8% | -45.2% | 0.25% | -1.6%
39 | COc1cc2c(cc1OC)C(C#N)(C(c1ccccc1)c1ccccc1)N(C(=O)c1ccccc1)C=C2 (configuration not stated) | 16.9% | 3.45% | 1.35% | -1.15% | -0.7% | 30.9%
40 | O=Cc1ccc(C=O)cc1 | 22.6% | -3.35% | 26.9% | 11.9% | 14.2% | 32.5%
41 | CC(=O)c1ccc(NC(N)=O)cc1 | 2.15% | -10.4% | 5.3% | -8.1% | -7.15% | -12.5%
42 | C=C1CN(C2=NCCO2)C1 | -17.6% | -39.6% | -5.65% | -12.9% | -13.6% | 4.05%
